# Measurements as given in the supplement of paper PMC10849652.
# The full data set covers some 8,800 targets. This sample favours those with a hit. About 0.5% of all pairs of compound and target were hits. Values without a mark were called inactive.
# How the values were obtained:
# Experiment in all cases: log2 fold change, soluble protein after heating vs DMSO (PISA); higher = thermal stabilisation; K562 lysate, 10 uM; active = over 0.2 and 3.5 SD of the protein, either way, in both replicates (recomputed)
# alvocidib = compound: CN1CC[C@H](c2c(O)cc(O)c3c(=O)cc(-c4ccccc4Cl)oc23)[C@H](O)C1 [alvocidib]
# In short: (§1)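 K562 pellets were dounce-homogenised in PBS pH 7.4 containing 1 mM MgCl2, and the crude extract, at 1 mg/mL protein, was exposed to 10 μM compound for 30 min. Aliquots were heated for 3 min across 48°C-58°C, pooled, brought to 0.5% NP-40 at 4°C and spun at 21,000xg for 90 min, with the supernatant taken as soluble protein. TMTpro 16plex LC-MS/MS with equalised channel sums quantified that protein. Values are log-two fold changes in thermal stability relative to solvent controls, taken from duplicates.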
# Tubastatin A = compound: CN1CCc2c(c3ccccc3n2Cc2ccc(C(=O)NO)cc2)C1 [Tubastatin A]
# In short: as §1
# [1] = compound: CNC(=O)C1=CC=CC=C1NC2=NC(=NC=C2Cl)NC3=C(C=C(C=C3)N4CCOCC4)OC
# In short: as §1
# defactinib = compound: CNC(=O)c1ccc(Nc2ncc(C(F)(F)F)c(NCc3nccnc3N(C)S(C)(=O)=O)n2)cc1 [defactinib]
# In short: as §1
# [2] = compound: CNc1nc(-c2ccc3c(N)n[nH]c3c2)cc(N2C[C@@H](C(=O)NC3CCCCC3)CC[C@H]2C)n1
# In short: as §1
# encorafenib = compound: COC(=O)N[C@@H](C)CNc1nccc(-c2cn(C(C)C)nc2-c2cc(Cl)cc(NS(C)(=O)=O)c2F)n1 [encorafenib]
# In short: as §1
# [3] = compound: COC(=O)[C@H](CCSC)NC(=O)C1=C(C=C(C=C1)NC[C@H](CS)N)C2=CC=CC=C2
# In short: as §1
# alisertib = compound: COc1cc(Nc2ncc3c(n2)-c2ccc(Cl)cc2C(c2c(F)cccc2OC)=NC3)ccc1C(=O)O [alisertib]
# In short: as §1
# [4] = compound: COc1cc2nc(-c3cc(F)ccc3O)nc(N[C@@H]3CNC[C@H]3C(C)(C)O)c2cc1OC
# In short: as §1
# gefitinib = compound: COc1cc2ncnc(Nc3ccc(F)c(Cl)c3)c2cc1OCCCN1CCOCC1 [gefitinib]
# In short: as §1
# lapatinib = compound: CS(=O)(=O)CCNCc1ccc(-c2ccc3ncnc(Nc4ccc(OCc5cccc(F)c5)c(Cl)c4)c3c2)o1 [lapatinib]
# In short: as §1
# pictilisib = compound: CS(=O)(=O)N1CCN(Cc2cc3nc(-c4cccc5[nH]ncc45)nc(N4CCOCC4)c3s2)CC1 [pictilisib]
# In short: as §1
# crizotinib = compound: C[C@@H](Oc1cc(-c2cnn(C3CCNCC3)c2)cnc1N)c1c(Cl)ccc(F)c1Cl [crizotinib]
# In short: as §1
# [5] = compound: C[C@H](C1=CC=C(C=C1)C(=O)NC2=C3C=CNC3=NC=C2)N
# In short: as §1
# duvelisib = compound: C[C@H](Nc1ncnc2nc[nH]c12)c1cc2cccc(Cl)c2c(=O)n1-c1ccccc1 [duvelisib]
# In short: as §1
# gandotinib = compound: Cc1cc(Nc2cc(CN3CCOCC3)c3nc(C)c(Cc4ccc(Cl)cc4F)n3n2)n[nH]1 [gandotinib]
# In short: as §1
# tozasertib = compound: Cc1cc(Nc2cc(N3CCN(C)CC3)nc(Sc3ccc(NC(=O)C4CC4)cc3)n2)n[nH]1 [tozasertib]
# In short: as §1
# doramapimod = compound: Cc1ccc(-n2nc(C(C)(C)C)cc2NC(=O)Nc2ccc(OCCN3CCOCC3)c3ccccc23)cc1 [doramapimod]
# In short: as §1
# bafetinib = compound: Cc1ccc(NC(=O)c2ccc(CN3CC[C@H](N(C)C)C3)c(C(F)(F)F)c2)cc1Nc1nccc(-c2cncnc2)n1 [bafetinib]
# In short: as §1
# [6] = compound: Cc1cccc(CC(=O)N2CCc3c2ccc(-c2cn(C)c4ncnc(N)c24)c3F)n1
# In short: as §1
# UniProt P35711, sequence (P35711 whole entry, looked up): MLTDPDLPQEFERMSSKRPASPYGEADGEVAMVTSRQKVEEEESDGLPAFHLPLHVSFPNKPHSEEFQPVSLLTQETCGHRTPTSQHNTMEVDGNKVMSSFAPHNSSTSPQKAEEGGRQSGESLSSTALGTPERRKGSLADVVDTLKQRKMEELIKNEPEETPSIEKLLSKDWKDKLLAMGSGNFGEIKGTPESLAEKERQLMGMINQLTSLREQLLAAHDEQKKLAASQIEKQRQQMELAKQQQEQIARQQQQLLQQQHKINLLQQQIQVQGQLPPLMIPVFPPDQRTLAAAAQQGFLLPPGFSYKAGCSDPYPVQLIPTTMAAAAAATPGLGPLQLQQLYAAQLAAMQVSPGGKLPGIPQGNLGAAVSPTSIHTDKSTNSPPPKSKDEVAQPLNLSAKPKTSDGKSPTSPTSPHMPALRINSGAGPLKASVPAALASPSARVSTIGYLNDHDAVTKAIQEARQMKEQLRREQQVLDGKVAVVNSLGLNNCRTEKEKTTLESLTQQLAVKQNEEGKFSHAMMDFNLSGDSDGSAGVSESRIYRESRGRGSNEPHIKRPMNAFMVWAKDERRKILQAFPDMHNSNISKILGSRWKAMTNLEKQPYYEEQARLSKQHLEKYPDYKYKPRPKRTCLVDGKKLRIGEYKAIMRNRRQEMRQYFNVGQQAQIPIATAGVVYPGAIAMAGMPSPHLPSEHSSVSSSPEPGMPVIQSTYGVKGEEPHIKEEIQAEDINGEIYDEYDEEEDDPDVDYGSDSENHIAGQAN
# UniProt O60504, sequence (O60504 whole entry, looked up): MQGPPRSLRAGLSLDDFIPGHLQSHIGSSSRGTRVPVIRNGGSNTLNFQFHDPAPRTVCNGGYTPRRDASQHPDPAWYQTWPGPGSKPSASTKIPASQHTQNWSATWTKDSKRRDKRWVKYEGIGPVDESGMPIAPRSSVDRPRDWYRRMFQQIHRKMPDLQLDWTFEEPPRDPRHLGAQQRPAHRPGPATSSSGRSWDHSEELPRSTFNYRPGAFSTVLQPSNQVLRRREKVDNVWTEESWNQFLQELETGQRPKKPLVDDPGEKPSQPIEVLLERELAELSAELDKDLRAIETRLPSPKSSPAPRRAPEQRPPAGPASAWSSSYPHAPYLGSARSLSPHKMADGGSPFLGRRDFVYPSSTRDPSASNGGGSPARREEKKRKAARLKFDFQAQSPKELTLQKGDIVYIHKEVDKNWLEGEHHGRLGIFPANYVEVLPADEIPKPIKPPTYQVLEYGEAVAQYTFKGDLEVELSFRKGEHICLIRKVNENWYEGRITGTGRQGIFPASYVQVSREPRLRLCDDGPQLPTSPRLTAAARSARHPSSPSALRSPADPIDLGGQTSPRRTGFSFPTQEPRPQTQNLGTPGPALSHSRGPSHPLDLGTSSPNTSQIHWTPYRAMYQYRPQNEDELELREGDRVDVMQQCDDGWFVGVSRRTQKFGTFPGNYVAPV
# UniProt Q9UJC5, sequence (Q9UJC5 whole entry, looked up): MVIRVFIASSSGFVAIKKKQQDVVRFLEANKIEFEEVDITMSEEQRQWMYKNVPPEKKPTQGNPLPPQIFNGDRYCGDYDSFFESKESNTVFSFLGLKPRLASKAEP
# UniProt Q9Y3B4, sequence (Q9Y3B4 whole entry, looked up): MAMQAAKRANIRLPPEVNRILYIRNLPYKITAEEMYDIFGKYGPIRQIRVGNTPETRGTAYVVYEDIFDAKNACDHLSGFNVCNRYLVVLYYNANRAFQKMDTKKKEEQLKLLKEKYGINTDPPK
# UniProt Q96SB8, sequence (Q96SB8 whole entry, looked up): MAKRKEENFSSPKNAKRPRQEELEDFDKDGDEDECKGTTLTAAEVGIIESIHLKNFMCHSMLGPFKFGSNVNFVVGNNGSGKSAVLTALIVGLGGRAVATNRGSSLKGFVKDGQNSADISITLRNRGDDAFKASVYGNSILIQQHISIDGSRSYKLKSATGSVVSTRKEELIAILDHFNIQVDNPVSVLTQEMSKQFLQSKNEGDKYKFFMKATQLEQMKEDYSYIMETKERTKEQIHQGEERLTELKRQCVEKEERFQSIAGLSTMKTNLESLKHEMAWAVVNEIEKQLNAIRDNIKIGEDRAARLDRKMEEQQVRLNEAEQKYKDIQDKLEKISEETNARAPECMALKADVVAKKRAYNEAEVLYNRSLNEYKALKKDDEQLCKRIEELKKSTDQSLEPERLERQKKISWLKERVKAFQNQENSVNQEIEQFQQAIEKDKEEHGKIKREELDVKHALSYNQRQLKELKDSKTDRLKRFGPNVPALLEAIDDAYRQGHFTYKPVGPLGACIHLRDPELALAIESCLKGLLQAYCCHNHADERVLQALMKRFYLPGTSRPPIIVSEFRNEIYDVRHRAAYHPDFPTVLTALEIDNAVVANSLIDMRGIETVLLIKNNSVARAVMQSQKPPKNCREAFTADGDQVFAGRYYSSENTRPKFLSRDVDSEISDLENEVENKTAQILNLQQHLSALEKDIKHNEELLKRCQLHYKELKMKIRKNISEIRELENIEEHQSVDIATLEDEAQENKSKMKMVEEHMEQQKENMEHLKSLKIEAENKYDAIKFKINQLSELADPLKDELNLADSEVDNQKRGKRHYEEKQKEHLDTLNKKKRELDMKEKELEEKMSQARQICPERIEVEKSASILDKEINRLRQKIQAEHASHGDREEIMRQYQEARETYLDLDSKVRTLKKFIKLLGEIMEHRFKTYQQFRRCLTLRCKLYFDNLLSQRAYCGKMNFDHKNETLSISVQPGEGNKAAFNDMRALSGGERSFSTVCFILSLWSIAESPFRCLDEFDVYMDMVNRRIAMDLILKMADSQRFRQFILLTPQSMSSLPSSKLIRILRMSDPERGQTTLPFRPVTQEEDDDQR
# UniProt Q13309, sequence (Q13309 whole entry, looked up): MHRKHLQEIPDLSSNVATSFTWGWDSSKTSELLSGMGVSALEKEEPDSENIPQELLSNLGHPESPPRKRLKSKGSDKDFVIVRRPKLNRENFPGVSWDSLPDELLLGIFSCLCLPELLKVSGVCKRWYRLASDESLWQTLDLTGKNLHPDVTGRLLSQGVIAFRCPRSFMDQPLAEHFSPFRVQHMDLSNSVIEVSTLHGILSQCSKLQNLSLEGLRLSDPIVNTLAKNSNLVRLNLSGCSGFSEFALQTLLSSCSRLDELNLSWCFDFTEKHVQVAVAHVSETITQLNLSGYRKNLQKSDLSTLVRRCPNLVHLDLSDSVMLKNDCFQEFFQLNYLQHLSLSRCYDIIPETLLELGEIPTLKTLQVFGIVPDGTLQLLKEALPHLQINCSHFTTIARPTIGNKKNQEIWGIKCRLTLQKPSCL
# UniProt Q7L8J4, sequence (Q7L8J4 whole entry, looked up): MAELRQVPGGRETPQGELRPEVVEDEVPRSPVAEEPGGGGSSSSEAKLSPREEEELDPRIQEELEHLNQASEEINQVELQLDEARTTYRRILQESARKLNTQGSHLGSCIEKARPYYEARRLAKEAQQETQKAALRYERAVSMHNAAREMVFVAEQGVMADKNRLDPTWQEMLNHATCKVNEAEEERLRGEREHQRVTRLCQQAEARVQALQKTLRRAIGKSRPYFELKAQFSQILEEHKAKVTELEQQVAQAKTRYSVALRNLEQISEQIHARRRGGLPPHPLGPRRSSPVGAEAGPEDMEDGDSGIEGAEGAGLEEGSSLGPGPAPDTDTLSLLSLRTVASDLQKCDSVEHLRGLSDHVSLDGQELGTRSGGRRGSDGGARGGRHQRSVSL
# UniProt P29353, sequence (P29353 whole entry, looked up): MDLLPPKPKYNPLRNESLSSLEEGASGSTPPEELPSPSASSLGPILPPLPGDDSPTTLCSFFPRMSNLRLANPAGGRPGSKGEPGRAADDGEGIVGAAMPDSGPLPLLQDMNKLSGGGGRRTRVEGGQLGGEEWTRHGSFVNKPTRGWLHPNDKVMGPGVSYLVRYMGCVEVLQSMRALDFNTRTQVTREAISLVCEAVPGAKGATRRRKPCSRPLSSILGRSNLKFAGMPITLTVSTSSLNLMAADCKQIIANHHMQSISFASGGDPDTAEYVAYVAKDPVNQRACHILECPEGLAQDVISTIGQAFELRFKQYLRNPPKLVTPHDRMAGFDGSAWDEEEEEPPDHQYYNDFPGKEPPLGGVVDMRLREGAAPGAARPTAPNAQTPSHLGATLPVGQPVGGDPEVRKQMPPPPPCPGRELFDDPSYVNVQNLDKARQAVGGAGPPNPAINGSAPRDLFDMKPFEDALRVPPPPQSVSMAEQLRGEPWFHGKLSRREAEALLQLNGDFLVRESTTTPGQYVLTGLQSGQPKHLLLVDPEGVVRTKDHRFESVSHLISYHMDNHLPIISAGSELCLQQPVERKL
# UniProt P49675, sequence (P49675 whole entry, looked up): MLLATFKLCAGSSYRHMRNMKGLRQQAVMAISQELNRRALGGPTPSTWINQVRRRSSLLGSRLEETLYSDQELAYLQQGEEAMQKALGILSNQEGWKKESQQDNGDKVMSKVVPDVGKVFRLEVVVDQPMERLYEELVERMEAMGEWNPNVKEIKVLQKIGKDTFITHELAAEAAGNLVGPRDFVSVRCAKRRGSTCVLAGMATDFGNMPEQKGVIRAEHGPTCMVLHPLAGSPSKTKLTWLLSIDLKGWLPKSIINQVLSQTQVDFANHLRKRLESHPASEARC
# UniProt Q8IX90, sequence (Q8IX90 whole entry, looked up): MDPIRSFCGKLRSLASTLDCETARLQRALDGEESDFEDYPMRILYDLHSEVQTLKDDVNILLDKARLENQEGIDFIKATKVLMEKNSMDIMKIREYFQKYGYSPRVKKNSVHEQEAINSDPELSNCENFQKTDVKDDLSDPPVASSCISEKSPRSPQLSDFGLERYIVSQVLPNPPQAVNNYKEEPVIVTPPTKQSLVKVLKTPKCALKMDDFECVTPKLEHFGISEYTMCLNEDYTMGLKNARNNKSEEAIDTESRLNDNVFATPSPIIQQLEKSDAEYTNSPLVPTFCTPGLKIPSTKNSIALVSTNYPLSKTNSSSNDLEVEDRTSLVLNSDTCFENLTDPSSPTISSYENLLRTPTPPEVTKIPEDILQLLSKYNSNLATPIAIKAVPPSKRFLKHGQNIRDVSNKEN
# UniProt Q96KF7, sequence (Q96KF7 whole entry, looked up): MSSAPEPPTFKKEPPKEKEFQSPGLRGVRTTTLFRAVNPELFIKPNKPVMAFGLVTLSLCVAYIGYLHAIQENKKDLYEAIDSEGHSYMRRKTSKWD
Target,log2 fold change (alvocidib),log2 fold change (Tubastatin A),log2 fold change [1],log2 fold change (defactinib),log2 fold change [2],log2 fold change (encorafenib),log2 fold change [3],log2 fold change (alisertib),log2 fold change [4],log2 fold change (gefitinib),log2 fold change (lapatinib),log2 fold change (pictilisib),log2 fold change (crizotinib),log2 fold change [5],log2 fold change (duvelisib),log2 fold change (gandotinib),log2 fold change (tozasertib),log2 fold change (doramapimod),log2 fold change (bafetinib),log2 fold change [6]
SHC1 isoform 6 (UniProt P29353),0.186,0.035,0.001,-0.031,0.086,0.15,-0.078,-0.008,-0.014,-0.035,0.019,-0.057,0.001,0.577 (active),0.005,-0.106,0.005,0.065,-0.034,-0.175
SF3B6 (UniProt Q9Y3B4),0.05,-0.037,0.016,0.017,0.071,0.014,-0.003,-0.011,-0.027,-0.172,-0.01,-0.083,-0.008,0.009,0.059,-0.069,-0.188,0.047,-0.009,-0.058
SH3BP5L (UniProt Q7L8J4),-0.003,-0.012,0.036,-0.003,-0.015,0.058,-0.047,0.021,0.015,0.001,0.006,-0.004,-0.01,-0.05,0.001,0.031,0.098,-0.044,0.001,0.015
SMARCA4 (UniProt P51532),0.004,-0.078,-0.007,0.002,-0.003,0.021,0.056,0.019,-0.002,-0.001,-0.029,-0.008,-0.01,-0.009,-0.003,-0.022,0.012,0.008,-0.008,0.054
TAF6L (UniProt Q9Y6J9),0.018,-0.109,-0.035,0.001,-0.116,0.096,-0.051,0.006,0.006,-0.046,-0.044,-0.091,0.035,0.037,0.024,-0.042,0.017,-0.019,-0.009,0.028
"SNX6, A0A0A0MRI2",0.076,-0.051,0.004,0.008,-0.024,0.007,0.171,-0.008,-0.003,-0.01,-0.008,0.018,-0.062,0.2,0.003,-0.134,0.022,-0.012,-0.04,-0.088
SH3BGRL2 (UniProt Q9UJC5),0.067,0.031,0.05,0.039,0.061,-0.066,0.027,-0.013,-0.001,-0.001,0.021,0.012,-0.025,0.342 (active),-0.007,-0.116,-0.078,0.021,-0.058,-0.184
SSNA1 (UniProt O43805),0.016,0.038,0.043,-0.036,0.109,0.023,-0.115,0.027,-0.014,0.013,0.012,-0.015,0.138,0.003,-0.038,0.061,0.045,0.019,-0.014,-0.034
SPHK1 isoform 2 (UniProt Q9NYA1),0.023,-0.114,0.046,0.076,-0.175,0.018,0.006,0.045,0.022,0.069,-0.039,0.001,-0.018,-0.028,0.013,0.033,0.122,0.073,-0.007,-0.041
SLC25A44 (UniProt Q96H78),-0.05,0.007,-0.221,0.064,0.14,0.015,-0.013,,0.099,,-0.031,-0.014,-0.034,-0.069,0.233,0.047,-0.008,-0.01,-0.037,0.166
STN1 (UniProt Q9H668),-0.078,-0.032,0.173,0.016,,0.024,-0.149,-0.026,-0.562 (active),0.053,0.128,-0.201,-0.068,-0.235,,-0.212,-0.059,-0.101,-0.176,-0.028
SKA3 (UniProt Q8IX90),-0.035,-0.056,0.03,0.035,0.04,0.023,-0.051,0.039,-0.012,0.063,0.009,-0.022,-0.029,-0.008,-0.022,-0.011,-0.008,0.002,0.027,0.034
SYK (UniProt P43405),-0.142,-0.015,-0.009,-0.105,0.115,0.01,0.154,,0.11,-0.004,-0.086,0.017,,-0.479 (active),0.004,0.272,0.002,0.021,-0.236,0.261
SNAP23 isoform 2 (UniProt O00161),-0.323,-0.202,0.029,-0.118,,-0.295,0.071,-0.15,-0.152,0.016,0.075,,,0.188,,-0.054,-0.185,,,-0.163
SLU7 (UniProt O95391),-0.086,-0.042,-0.065,0.016,-0.006,0.071,0.021,0.002,,0.026,,0.006,0.054,-0.187,0.06,0.255,0.028,-0.099,-0.267,0.367 (active)
SLC30A6 isoform 2 (UniProt Q6NXT4),0.023,0.126,0.016,0.011,,0.003,-0.322 (active),0.003,-0.18,-0.005,0.115,-0.027,0.009,-0.095,,0.048,0.114,-0.058,0.034,0.116
SOX5 (UniProt P35711),0.048,-0.113,-0.219,0.017,0.074,0.034,-0.025,,-0.104,,0.137,-0.019,0.006,0.007,-0.073,0.06,-0.017,0.026,-0.235,0.007
SMC6 (UniProt Q96SB8),-0.017,-0.087,0.049,-0.003,-0.004,-0.02,0.045,-0.018,-0.013,0.007,-0.051,-0.06,-0.026,-0.039,0.034,-0.002,0.004,-0.011,0.007,0.029
SZT2 (UniProt Q5T011),-0.169,0.012,-0.002,,0.109,-0.011,-0.105,-0.193,-0.031,0.094,0.275,0.189,,-0.108,-0.081,-0.17,-0.097,,-0.214,0.22
SMARCAD1 isoform 2 (UniProt Q9H4L7),-0.007,-0.13,0.037,0.03,0.003,0.029,0.052,-0.018,0.004,0.028,-0.005,-0.015,-0.073,-0.019,-0.013,-0.044,0.018,0.003,-0.045,0.008
SKP2 (UniProt Q13309),-0.048,-0.077,0.044,0.189,0.03,-0.053,0.085,0.01,0.173,0.058,-0.275,,-0.159,-0.098,-0.024,-0.075,-0.096,-0.024,,0.104
STAR (UniProt P49675),-0.024,0.448 (active),0.073,0.034,0.005,-0.052,0.063,0.133,,-0.056,,,-0.123,0.117,0.017,0.156,0.063,0.019,,0.142
SPATA5 (UniProt Q8NB90),0.033,-0.101,0.007,0.029,0.085,0.04,0.008,0.025,0.004,-0.024,-0.017,-0.009,-0.046,-0.027,-0.015,-0.13,0.02,-0.017,-0.05,0.034
SMIM8 (UniProt Q96KF7),-0.01,0.034,-0.041,0.034,0.066,0.028,0.078,0.062,0.014,-0.015,-0.053,-0.079,-0.041,-0.146,0.019,0.128,-0.038,-0.059,-0.035,0.018
SORBS3 (UniProt O60504),0,-0.095,0.032,-0.062,0.059,0.02,-0.143,,0.065,,0.072,0.007,-0.002,0.006,-0.127,0.024,-0.012,-0.019,-0.032,0.025
SH3BP2 isoform 4 (UniProt P78314),-0.023,0.026,0.03,-0.054,0.099,,,,0.053,,-0.135,-0.41 (active),-0.021,0.01,0.053,-0.02,,0.057,-0.105,0.123
